# From PubChem BioAssay (NCATS)
# Records with an inconclusive call do not appear. Entries that show only a call come without a potency. Unmarked numbers belong to inactive results. Activity calls are given as the source filed them. Calls follow the shape of the dose curve; as a rule, active = well fitted curve in the direction sought with a large enough effect; inconclusive = small, poorly fitted or top-dose-only effect, or another doubt; inactive = no such curve, though single readings can be large; an effect the other way counts as inactive or inconclusive.
# Test: Quantitative highthroughput screen to assess conditional lethalithy of SEM cells grown in RPMI1640 with dialyzed fetal bovine serum (RPMI+ds) (AID 1963884); also: nearly all actives have a fitted effect of over 35% in size; also: potency is read from the fitted curve at half-maximal effect
# Settings: SEM B-ALL cells, RPMI+dialyzed FBS, CellTiter-Glo viability, 48 h; series mostly up to 45.8 µM
# How it was run: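 Each medium arm—HPLM with 10% dialyzed FBS, or RPMI1640 with 5 mM glucose and 10% untreated or dialyzed FBS—was screened against an 11-point, 3-fold compound titration for 48 h at 37 °C, with CellTiter-Glo luminescence as endpoint.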
row,Structure (SMILES),Potency
1,CC(C)(C)c1cc(C=C(C#N)C#N)cc(Br)c1O,inactive
2,NC1=NC(=O)N2CC12 (stereo not given),2.96 µM (active)
3,C[C@]12CCC(=O)C(O)=C1CC[C@@H]1[C@H]3CCC(=O)[C@@]3(C)CC[C@@H]12,inactive
4,c1ccc2c(CN3CCNCC3)cccc2c1,inactive
5,CC(C)N[C@@H]1CCn2c(=O)[nH]c3cccc(c32)[C@@H]1O,inactive
6,CC(=O)OCC1=C(C(=O)O)N2C(=O)[C@@H](N)[C@@H]2SC1,inactive
7,C[C@H]([C@H](O)CCC(C)(C)O)[C@H]1CC[C@@]2(O)C3=CC(=O)[C@@H]4C[C@@H](O)[C@@H](O)C[C@]4(C)[C@@H]3CC[C@]12C,inactive
8,C[C@]12CC[C@H]3[C@@H](CCC4=CC(=O)CC[C@@]43C)[C@H]1CC[C@H]2O,inactive
9,CC=C(C)C(=O)O[C@H]1C(C)=C2[C@@H]3OC(=O)[C@@](C)(O)[C@@]3(O)[C@@H](OC(=O)CCC)C[C@](C)(OC(C)=O)[C@@H]2[C@@H]1OC(=O)CCCCCCC,0.0332 µM (active)
10,COC1(CS(=O)c2ccccc2)CCN(CCc2c[nH]c3ccc(F)cc23)CC1 (stereo not given),inactive
11,C1=C2CCCN[C@H]2[C@@H]2C[C@H]1[C@@H]1CCCCN1C2,inactive
12,NC1CC1c1ccccc1 (stereo not given),inactive
13,Cc1c(N)nc([C@H](CC(N)=O)NC[C@@H](N)C(N)=O)nc1C(=O)N[C@H](C(=O)N[C@@H](C)[C@H](O)[C@@H](C)C(=O)N[C@@H](C(=O)NCCc1nc(-c2nc(C(=O)NCCC[S+](C)C)cs2)cs1)[C@@H](C)O)C(O[C@H]1O[C@H](CO)[C@H](O)[C@@H](O)[C@@H]1O[C@H]1O[C@H](CO)[C@@H](O)[C@H](OC(N)=O)[C@H]1O)c1cnc[nH]1 (stereo not given in full),4.18 µM (active)
14,O=C1CCC[C@@H]2[C@H]3CCCN4CCC[C@@H](CN12)[C@@H]34,inactive
15,CNC(=O)c1ccc(N2C(=S)N(c3ccc(C#N)c(C(F)(F)F)c3)C(=O)C23CCC3)cc1F,inactive

# Test: Cellular viability qHTS for adrenocortical cancer (ACC) cell line SW-13 (AID 1963989);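 also: cells grown in serum-free medium with ITS supplement; nearly all actives have a fitted effect of over 65% in size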
# Settings: SW-13 ACC cells viability, CellTiter-Glo, 48 h; activity (max response): stronger effect = lower value
# How it was run: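 IC50 and maximal-response values come from four-parameter logistic fits of titration data. SW-13 cells in serum-free medium received compounds (up to 46 uM final) for 48 h before CellTiter-Glo luminescence.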
row,Structure (SMILES),activity (max response) [%]
1,CC(C)(C)c1cc(C=C(C#N)C#N)cc(Br)c1O,9.19
2,Cc1ccccc1-n1c(Cn2cnc3c(N)ncnc32)nc2cccc(C)c2c1=O,9.58
3,S=C(SSC(=S)N1CCCCC1)N1CCCCC1,-0.757
4,ClCCCN1CCN(c2cccc(Cl)c2)CC1,-6.01
5,Nc1c(Cl)c(Cl)c(Cl)c(Cl)c1Cl,-9.89
6,C[C@]12CC[C@H]3[C@@H](CCC4=CC(=O)CC[C@@]43C)[C@H]1CC[C@H]2OC(=O)CCC1CCCC1,-10.5
7,COC1(CS(=O)c2ccccc2)CCN(CCc2c[nH]c3ccc(F)cc23)CC1 (stereo not given),-19.4
8,Cc1sc2c(c1C)C(c1ccc(Cl)cc1)=NC(CC(N)=O)c1nnc(C)n1-2 (stereo not given),-21.6
9,O=S(=O)(O)C(F)(F)C(F)(F)C(F)(F)C(F)(F)F,12.3
10,O=C(Nc1ccccc1-c1ccc(Cl)cc1)c1cccnc1Cl,-12.7
11,COc1ccc2[nH]cc(CCN(C(C)C)C(C)C)c2c1,-8.69
12,C[C@]12CC[C@@H]3[C@@H](CCC4=CC(=O)CC[C@@H]43)[C@@H]1CC[C@@H]2OC(=O)CCc1ccccc1,-2.06
13,c1ccc(CN2CCNCC2)cc1,-9.53

# Test: Cellular viability qHTS for adrenocortical cancer (ACC) cell line NCI-H295R (AID 1963990); also: nearly all actives have a fitted effect of over 60% in size
# Settings: CellTiter-Glo ATP luminescence, 48 h; series mostly up to 46.1 µM
# How it was run: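 Adrenocortical carcinoma cells, suspended at 300 000 cells/mL in serum-free DMEM plus ITS, rested overnight before pin transfer of compound. After two days' incubation, ATP-dependent luminescence was recorded and curve-fitted.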
row,Structure (SMILES),Potency
1,CC(C)(C)c1cc(C=C(C#N)C#N)cc(Br)c1O,inactive
2,NC1=NC(=O)N2CC12 (stereo not given),inactive
3,Cc1ccccc1-n1c(Cn2cnc3c(N)ncnc32)nc2cccc(C)c2c1=O,inactive
4,c1ccc2c(CN3CCNCC3)cccc2c1,inactive
5,CC(O)(CS(=O)(=O)c1ccc(F)cc1)C(=O)Nc1ccc(C#N)c(C(F)(F)F)c1 (stereo not given),inactive
6,COC1(CS(=O)c2ccccc2)CCN(CCc2c[nH]c3ccc(F)cc23)CC1 (stereo not given),inactive
7,CNC(=O)c1ccc(N2C(=S)N(c3ccc(C#N)c(C(F)(F)F)c3)C(=O)C23CCC3)cc1F,inactive
